RORg inh: inhibitors of mouse ROR gamma transcriptional activity; 5.4% of 310,000 active; Potency, µM (series often up to 53.6 µM), for the others: at the highest dose activity change, negative = inhibition, actives largely listed as inhibitors; P51450; Drosophila S2 Gal4-RORgamma UAS-luciferase reporter, 20 h; note: potency is the fitted concentration of half-maximal effect; % is set by controls: 0 for no effect and ±100 for the full control effect; nearly all actives have a fitted effect of over 60% in size
Target sequence (P51450 whole entry, looked up, the tested form may be a part): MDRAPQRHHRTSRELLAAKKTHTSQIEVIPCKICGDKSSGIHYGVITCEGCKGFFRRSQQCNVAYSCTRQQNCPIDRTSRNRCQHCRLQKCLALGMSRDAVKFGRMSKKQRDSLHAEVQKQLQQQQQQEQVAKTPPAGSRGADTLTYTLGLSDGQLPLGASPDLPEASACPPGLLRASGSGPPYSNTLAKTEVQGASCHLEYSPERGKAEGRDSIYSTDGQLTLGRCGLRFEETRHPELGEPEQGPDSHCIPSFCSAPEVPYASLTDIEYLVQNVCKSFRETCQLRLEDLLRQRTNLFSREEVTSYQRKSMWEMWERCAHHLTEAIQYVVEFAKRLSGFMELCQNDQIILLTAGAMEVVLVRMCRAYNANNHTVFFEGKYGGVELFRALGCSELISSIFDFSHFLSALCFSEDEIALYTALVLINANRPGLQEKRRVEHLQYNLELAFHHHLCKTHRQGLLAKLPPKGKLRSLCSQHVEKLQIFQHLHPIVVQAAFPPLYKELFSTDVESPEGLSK
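Stable Schneider cell line, Gal4 DNA-binding domain fused to ROR gamma, UAS-luciferase. Cmpd 1 hr RT → CuSO4 700 uM final → 20 hr RT → luciferase reagent 10 min → luminescence.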
CtBP-E1A blk: inhibitors of CtBP/E1A interaction | 0.49% of 340,000 active | activity change, % (concentration not given with the values) | AlphaScreen GST-E1A/His-CtBP binding, 1536-well; stronger effect = lower value | AID 651724; in the data active = activity change below about -65%; inconclusive = mostly about -30% to -63%; note: % is set by controls: 0 for no effect and ±100 for the full control effect
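Homogeneous bead-based format: GST-tagged E1A captured on glutathione donor beads, His-tagged CtBP on nickel acceptor beads; compounds precede bead addition by 2 h at 37 °C.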
Gal4-VP16 FLuc: Gal4-VP16 reporter inhibition counter-screen; Drosophila S2 Gal4-VP16 UAS-luciferase, luminescence, 20 h; Potency, µM (doses to about 53.6 µM), inactives show at the highest dose activity, negative = inhibition, actives largely listed as inhibitors; 3.5% of 310,000 active;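 note: Gal4-VP16 expression switched on by copper sulfate through the metallothionein promoter; potency is the fitted concentration of half-maximal effect; % is set by controls: 0 for no effect and ±100 for the full control effect; nearly all actives have a fitted effect of over 50% in size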
Six1-Eya2 inh: Six1/Eya2 interaction inhibition; 0.56% of 360,000 active; activity change, % (no concentration beside the values); AlphaScreen GST-Six1/His-Eya2 binding, biochemical; stronger effect = lower value; Q15475+O00167; AID 651725; in the data active = activity change below about -65%; inconclusive = mostly about -30% to -63%; note: % is set by controls: 0 for no effect and ±100 for the full control effect
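GST-Six1 + His-Eya2 (5X stock: 250/500 nM); Tris pH 8.0, 300 mM NaCl, 0.05% BSA, 0.02% Tween 20; GSH donor/Ni acceptor beads; 1 h 37 °C dark; AlphaScreen readout.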
p53 reactivator: mutant p53 re-activation in reporter cells. 0.063% of 320,000 active. Potency, µM (top dose mostly 92.2 µM), for the others: top-dose activity change, positive = activation, actives largely listed as activators. H1299 p53-A138V BP100-luciferase reporter, luminescence, 24 h; note: potency is the fitted concentration of half-maximal effect; % of control where 0% means no effect; nearly all actives have a fitted effect of over 45% in size
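p53-null H1299 cells stably carrying temperature-sensitive p53-A138V and a BP100-luciferase reporter were pinned with compounds (4-point, 1:5 series) and held 24 hrs at 37 deg C. Luminescence was read 10 min after detection reagent.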
* hit, by the source's call; ? = inconclusive; · = no result shown; [ ] = remark or other dose. Compounds with a hit are over-represented: about 5.4% of the library has one in this group of screens. Unless noted, calls come from the whole dose curve; as a rule, active = well fitted curve in the direction sought with a large enough effect; inconclusive = small, poorly fitted or top-dose-only effect, or another doubt; inactive = no such curve, though single readings can be large; an effect the other way counts as inactive or inconclusive.

SMILES	RORg inh	CtBP-E1A blk	Gal4-VP16 FLuc	Six1-Eya2 inh	p53 reactivator
Nc1nsc2ccccc12	14µM*	-9	?	-2	-37%
O=C(O)CCC(=O)c1ccc2c(c1)OCCO2	-11%	1	-3%	-1	6%
C=CCNC(=S)N/N=C(\C)c1cc(OC)c(OC)c(OC)c1	2µM*	-10	4.5µM*	-5	-5%
CCc1nc(SCc2ccc(Br)cc2)n[nH]1	14%	7	?	3	19%
Cc1nn(-c2cccc(C(F)(F)F)c2)c(=O)c2ccccc12	15%	13	1%	4	3%
CCNC(=O)C(=O)N/N=C/c1cc([N+](=O)[O-])ccc1O	11µM*	-94*	?	-92*	-2%
COc1ccccc1C(=O)NC(=O)CSc1nncn1C(C)C	·	-8	·	5	2%
Nc1c(Cl)ncnc1NCc1cccnc1	-24%	6	9%	-1	-2%
O=C(Nc1cccc(F)c1)N1CC2(CCN(C(=O)c3cc(C(F)(F)F)cc(C(F)(F)F)c3)CC2)C1	-11%	·	-3%	·	·
CN(C)S(=O)(=O)c1cccc(NC(=S)NC23CC4CC(CC(C4)C2)C3)c1	4.5µM*	0	?	-12	1%
O=C(N/N=C/C(Cl)=C/c1ccccc1)c1cnccn1	-16%	-92*	?	?	?
CC(=O)OC1CC[C@]2(C)C(CC(OC(C)=O)[C@@]3(C)C4=CC(=O)OC(c5ccoc5)[C@]4(C)CCC23)C1(C)C (stereo partly drawn)	13µM*	·	-1%	·	·
C[C@@H]1CN([C@H](C)CO)C(=O)c2c(c3ccccc3n2C)-c2ccccc2CO[C@H]1CN(C)C(=O)Nc1ccccc1	·	21	·	-11	·
CCn1c(COc2cccc(C)c2)nc2ccccc21	10µM*	-1	?	11	9%
C[C@@H]1C2CC(C/C2=N\NC(=O)c2ccncc2)C1(C)C (stereo partly drawn)	7.9µM*	·	13µM*	10	6%
COc1cc(NC(=O)c2cccs2)c(OC)cc1NC(=O)Cc1ccccc1	?	-6	-4%	-81*	-2%
O=c1[nH]cnc(O)c1C1C=CC=CC=C1	·	0	·	11	·
C[C@H]1CN=C(Nc2ccccc2)N1CC1CCCCCC1	-11%	6	-5%	0	·
Cc1nnc(C)n1/N=C/c1ccccc1	-10%	2	-4%	3	-5%
c1ncc(CCCC2CCNCC2)[nH]1	1%	·	13%	·	·
CC(C)(C)c1ccc(NC(=O)COc2ccc(-n3ccnc3)cc2)cc1	10µM*	-12	-13%	-21	12%
CC(=O)Cc1nsc(NC(=O)c2cn(-c3ccccc3)nc2-c2ccc(Br)cc2)n1	?	-4	14µM*	10	-3%
CC(C)c1ccccc1NC(=O)COC(=O)CCN1C(=O)/C(=C\C=C\c2ccccc2)SC1=S	2.5µM*	0	4µM*	-4	-21%
CC1(C)S/C(=N/N=C/c2ccco2)NC1=O	13µM*	0	7.9µM*	3	-4%
c1ccc2c(N3CCNCC3)nc(-c3ccc4c(c3)OCO4)nc2c1	11%	·	8%	·	·
SMILES	RORg inh	CtBP-E1A blk	Gal4-VP16 FLuc	Six1-Eya2 inh	p53 reactivator
O=C(NC(=S)N1CCN(c2ccccn2)CC1)c1ccccc1	2.2µM*	-5	4.5µM*	15	1%
COc1cc(/C=C(\C#N)c2nc3ccccc3s2)ccc1OCC(=O)Nc1ccccc1	0.13µM*	5	-20%	0	-5%
CC(C)c1ccccc1OS(N)(=O)=O	-10%	5	-2%	3	7%
O=C(NNC(=O)C1CC1)c1ccccc1[N+](=O)[O-]	-1%	9	1%	3	1%
COCCn1c(C(C)C)nc2ccccc21	-1%	·	1%	3	1%
CSC(=Nc1ccccc1)C(C#N)c1nc2ccccc2[nH]1 (stereo not drawn)	5.6µM*	0	-14%	19	8%
O=C1C(C2=NC(c3ccccn3)C3C(=O)N(c4ccc(OC(F)(F)F)cc4)C(=O)C23)=C(O)c2ccccc21 (stereo not drawn)	4%	-8	0%	-9	-2%
COCCNC(=S)N/N=C1\CC(C)CC(C)(C)C1 (stereo not drawn)	1µM*	-2	3.5µM*	-8	-1%
CCc1ccc(C(O)c2ncc(-c3ccc(C)cc3)[nH]2)cc1 (stereo not drawn)	·	-11	·	-2	·
CCN(CC)S(=O)(=O)c1cc(NC(=O)CSc2nccn2C)ccc1C	7%	2	28%	-1	?
COc1ccc(Nc2nc(NN)nc(Nc3ccc(OC)cc3)n2)cc1	-36%[1.91 µM]	·	?	0	·
CC(=O)O[C@H]1C(=O)[C@@]2(C)C([C@H](OC(=O)c3ccccc3)[C@]3(O)C[C@H](OC(=O)[C@H](O)[C@@H](NC(=O)c4ccccc4)c4ccccc4)C(C)=C1C3(C)C)[C@]1(OC(C)=O)CO[C@@H]1C[C@H]2O (stereo partly drawn)	?	-8	20µM*	-4	·
COc1ccc(-n2nc(C(=O)Nc3ccc4c(c3)OCO4)c3ccccc3c2=O)cc1	14%	11	-10%	-10	-3%
CC(CN1C(C)CCCC1C)OC(=O)c1cccc(Br)c1 (stereo not drawn)	4%	0	-11%	4	7%
COC(=O)c1ccc(C(=O)OC)c(NC(=S)N2CCC(C(N)=O)CC2)c1	9%	10	-1%[10 µM]	-4	-1%
O=C(CSC(=S)N1CCOCC1)Nc1nccs1	0%	3	-6%	23	2%
CC(C)(C)Cc1nc2ccccc2n1CCc1ccccc1	7.9µM*	-1	16µM*	6	-1%
CCOC(=O)c1nn(C23CC4CC(CC(C4)C2)C3)c2c1C(=O)N(c1ccc(C)cc1)C2=O	11µM*	1	7.1µM*	3	10%
C=CCOc1ccc(-c2n[nH]c(=S)o2)cc1	11µM*	3	-22%	1	-1%
COc1ccc(-n2ncc3c(=O)n(CC(=O)N(C(C)C)C(C)C)cnc32)cc1	-26%	5	5%	-4	9%

Source: PubChem BioAssay (National Center for Advancing Translational Sciences (NCATS))
